YopH PTP inh = YopH (Yersinia) phosphatase inhibition. 140,000 compounds, 0.16% hits. inhibition, % (concentration not given with the values). fluorescence Ex485/Em525; in the data active means inhibition above about 50%
RmlCD inh mix = RmlC/RmlD inhibition, mixture screen; RmlC/RmlD coupled enzyme inhibition, 384-well mixture HTS; inhibition, % at 5.5 µM; 110,000 compounds, 0.39% hits; AID 1532; in the data active means inhibition above about 30%, passing the limit was not always enough
An asterisk follows results filed as active; / = not tested or not shown. Sampled rows, rich in hits. Any-hit rate of the full collection: about 0.44%.

SMILES	YopH PTP inh	RmlCD inh mix
CCOC(=O)CNc1nc(C#N)nc(N2CCOCC2)n1	-24.3	65.2
COc1ccc(OC)c(NC(=O)c2ccccc2OC(C)=O)c1	/	-9.4
CNC(=O)c1cc2cc(OC)ccc2oc1=O	-12.7	-0.3
c1ccc(-c2cnc(-c3cccnc3)o2)cc1	-32.8	19.8
O=C(CN1C(=O)C2CC=CCC2C1=O)Nc1nnc(SCc2ccc(Cl)cc2)s1 (stereo not drawn)	75.8*	7.0
CC(C)(C)NC(=O)NC(=O)COC(=O)Cc1coc2ccc3ccccc3c12	-7.3	/
CSc1ccc(CNc2ccc(C)cc2)cc1	-17.8	0.0
CNC1=C(N(C(C)=O)c2ccc(Br)cc2)C(=O)c2ccccc2C1=O	84.0*	/
NC(=O)c1nn(-c2ccccc2)nc1NC(=O)CN1CCCCC1	-14.7	6.5
O=C1C(=O)c2ccccc2-c2ccccc21	100.4*	13.5
Cc1ccc2c(C)nc(SC(C(=O)c3ccccc3)c3ccccc3)nc2c1 (stereo not drawn)	-6.5	/
[O-]/[N+](=C\c1ccncc1)c1ccccc1	58.6*	/
Cc1cc2nc(SCC(=O)N(C)C)c3c(c2cc1C)CCCC3	3.1	10.7
CCOc1ccc(Br)cc1S(=O)(=O)Nc1cccc(S(=O)(=O)N(C)C)c1	-26.1	/
CNC(=O)c1cc2cc(OC)ccc2oc1=N	-18.9	42.0*
[O-]/[N+](=C/c1ccc(F)cc1)c1ccccc1	53.2*	7.4
N#Cc1cnn2c(-c3ccccc3)ccnc12	0.4	17.2
CC(=O)OCCCNc1cc(SCc2ccco2)c2nonc2c1[N+](=O)[O-]	69.4*	/
COC(=O)N/N=C/c1cc(Cl)cc(Cl)c1OCc1ccc(F)cc1	-10.8	/
COC(=O)Oc1c(Br)c(=O)oc2ccccc12	-20.8	30.2*
Cc1nc2ccccc2cc1C(=O)O	-17.1	9.9
CCOC(=O)c1c(NC(=O)c2nn(CC)cc2Br)c(C#N)nn1-c1ccccc1	52.2*	-10.9
CCCCc1cc(=O)oc2cc(OCc3nn[nH]n3)c(Cl)cc12	-14.3	20.4
O=C1N[C@H](C(=O)O)CS1	/	-52.2
CCOC(=O)N1CCN(C(=O)Cn2c(C)cc3ccccc3c2=O)CC1	54.9*	-5.9
SMILES	YopH PTP inh	RmlCD inh mix
O=C1C[C@@H](c2ccc(O[C@@H]3O[C@H](CO)[C@@H](O)[C@H](O)[C@H]3O)cc2)Oc2cc(O)ccc21	-33.4	-14.3
O=C(CN1C(=O)C2CC=CCC2C1=O)Nc1nnc(SCc2c(Cl)cccc2Cl)s1 (stereo not drawn)	-0.8	-13.0
CCc1cc(=O)oc2c(C)c(O)c(CN3CCCCC3)cc12	-35.7	92.6*
C/C(=N\NC(=O)CC(C)C)c1ccc(N2CCCCC2)cc1	-9.2	/
C=CCc1cccc2cc(C(=O)Nc3ccc(S(=O)(=O)Nc4nnc(CC)s4)cc3)c(=O)oc12	75.3*	/
COc1ccc2c(c1OC)C(=O)OC2C1c2c(cc3c(c2OC)OCO3)CCN1C (stereo not drawn)	-19.6	-2.8
FC(F)Oc1ccc(NC(=S)NCc2ccccc2)cc1	-21.2	/
COc1ccc(C2C=C(c3cccs3)Nc3nc(CCCO)nn32)cc1 (stereo not drawn)	-15.2	44.0*
Cc1nc(Cl)c2c(n1)NC1=C(O2)C(=O)CCC1	-10.9	/
COC(=O)C1=CN(CC2CCCO2)C=C(C(=O)OC)C1c1ccsc1 (stereo not drawn)	-22.0	57.8*
C=CCn1c2ccccc2c2nnc(SCCCn3c(=O)[nH]c4ccccc43)nc21	21.9	71.4*
CCc1nnc(NC(=O)CSc2nc3c(cc2C#N)CCCC3)s1	-3.5	37.4*
COc1ccc(CNC(=O)c2ccc(N3CCC4(CC3)CC(c3ccc(Cl)cc3)=NO4)c(N)c2)cc1	/	-34.0
CC(C)CNC(=O)c1coc(=O)c(Br)c1	6.3	3.8
O=C(COC(=O)c1ccc([N+](=O)[O-])s1)Nc1ccccc1	50.5*	/
CC(C)(C)c1ccc(NC(=O)COC(=O)c2ccc([N+](=O)[O-])s2)cc1	-19.2	/
CCCCC(CC)CNC(=O)C(=O)c1ccccc1NC(C)=O (stereo not drawn)	-25.8	/
CC(=O)Nc1ccc(Nc2nc(C)c([N+](=O)[O-])c(Nc3ccc(NC(C)=O)cc3)n2)cc1	-20.2	/
COC(=O)C1NC(=O)N2C(C(=O)OC)C(C)(C)S[C@H]12 (stereo partly drawn)	/	7.7
Cc1cc(NCCCN(C)C)n2nc(-c3cccs3)cc2n1	-17.4	-10.2
Cc1ccc(N(C)S(=O)(=O)c2cccc(C(=O)Oc3ccc4c(C)cc(=O)oc4c3)c2)cc1	-20.5	/
CCNC(=O)CSc1nnc(-c2ccccc2Br)n1-c1cccc(C(F)(F)F)c1	-32.1	/
[O-]/[N+](=C\c1ccc(OC(F)F)cc1)c1ccccc1	55.3*	-10.4
Cc1nc2c(sc3nc4c(cc32)COC(C)(C)C4)c(=O)n1Cc1ccccc1	-3.6	-1.4
O=C(c1cc(-c2ccco2)nc2ccccc12)N1CCN(c2ccc(F)cc2)CC1	-15.3	/
SMILES	YopH PTP inh	RmlCD inh mix
O=C(Cc1cccs1)N1CCCC(c2nc3c(nnn3Cc3cccc(Cl)c3)c(=O)[nH]2)C1 (stereo not drawn)	-33.8	12.4
CN1C(C(=O)NCc2ccc(OC(F)(F)F)cc2)CC2Cn3c(nc4cc5ccccc5cc43)C21 (stereo not drawn)	/	-11.4
CC(C)C[C@H]1COCCS(=O)(=O)N1Cc1ccc(Cl)c(Cl)c1	/	-5.3
Cc1nc(-c2ccc(NC(=O)c3ccccc3Br)cc2)cs1	-0.1	/
O=C(COC(=O)c1ccccc1Cl)NC(=O)NCc1ccccc1	-19.6	/
C#CCNC(=O)C1=C[C@@H](c2ccc(C(F)(F)F)cc2)[C@H](CCCO)[C@@H](OCC)O1	/	7.0
CN1CCc2cc3c(c4c2[C@H]1[C@H](O)c1ccccc1-4)OCO3	101.0*	-9.1
Cc1c2ccccc2nc2c(F)c(N(C)C)c(F)c(F)c12	-5.8	/
O=C(CSc1ccccn1)Nc1nncs1	-10.3	177.4
COC(=O)[C@H](CC(C)C)NC(=O)NC1CCCCC1C (stereo partly drawn)	2.7	-6.3
CCOC(=O)C(=NCCOC)NNc1cc(Cl)ccc1Cl	-25.0	/
CC(C)CNC(=O)COC(=O)CNC(=O)c1cc(Cl)cc([N+](=O)[O-])c1	-4.8	/
Cc1cccc(OCCCCc2c(C)n[nH]c2C)c1	70.2*	-3.5
Cc1noc(NS(=O)(=O)c2ccc(NC(=O)CCCOc3ccc(Cl)cc3Cl)cc2)c1C	92.2*	5.2
O=C(O[C@@H]1OC2COC(=O)c3cc(O)c(O)c(O)c3-c3c(cc(O)c(O)c3O)C(=O)O[C@@H]([C@H]1O)[C@@H]2O)c1cc(O)c(O)c(O)c1	54.1*	2.6
Cc1ccc(NC(=O)Nc2ccccc2C#N)c(Cl)c1	-13.1	29.3
COc1ccccc1N(C)S(=O)(=O)c1ccc(C(=O)OCC(=O)c2c[nH]c3ccccc23)cc1	-15.9	/
CCOC(=O)CNC(=O)Cn1c(C)cc2ccccc2c1=O	11.8	5.5
CCOC(=O)c1nc(C)n(-c2ccc(Cl)cc2)n1	51.9*	-1.2
CCCC(=O)OCCNc1cc(SCc2ccco2)c2nonc2c1[N+](=O)[O-]	36.9	/
O=C(Cn1cc(C(F)(F)F)ccc1=O)N/N=C/c1cccc(Cl)c1	-21.0	/
CNC(=O)c1ccc(-c2ccc(F)cc2)s1	-16.3	7.9

Screens from PubChem.
